Most compounds without a hit are left out; they make up all but 9.2% or so of the library.
Rab9 promoter act – qHTS Assay for Rab9 Promoter Activators; Huh7 Rab9 promoter-luciferase reporter, luminescence, 24 h; Potency, µM (top dose mostly 9.22 µM), without a hit: at the top dose activation, negative = inhibition, actives largely listed as activators; 320,000 compounds, 2.8% hits; further: % of control where 0% means no effect; nearly all actives have a fitted effect of over 60% in size
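Huh7 reporter line, Rab9 promoter upstream of luciferase. Compound exposure 24 h at 37 °C in reduced-serum medium with 10% FBS. Read-out: luminescence.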
ELG1 repair inh – qHTS screen for small molecules that inhibit ELG1-dependent DNA repair in human embryonic kidney (HEK293T) cells expressing luciferase-tagged ELG1. HEK293T ELG1-luciferase reporter, luminescence, 16 h; DNA damage induced by 5-fluorouridine. Potency, µM (doses to about 46.1 µM), without a hit: at the highest dose activity change, negative = inhibition, usual class: inhibitors. 330,000 compounds, 2.3% hits; further: on the % scale 0 is the no-effect control and ±100 the full control effect; nearly all actives have a fitted effect of over 55% in size
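DMSO vehicle served as the neutral condition. Each well held 2,000 cells given 5-fluorouridine plus compound; after 16 hr at 37 °C/5% CO2, ONE-Glo was added and luciferase measured 30 min later.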
ELG1 genotox – qHTS screen for small molecules that induce genotoxicity in human embryonic kidney (HEK293T) cells expressing luciferase-tagged ELG1; HEK293T ELG1-luciferase reporter, luminescence, 16 h; AID 504466, 2011; Potency, µM (series often up to 46 µM), for inactives: at the highest dose activity change, positive = activation, actives largely listed as activators; 330,000 compounds, 1.3% hits; further: % of control where 0% means no effect; nearly all actives have a fitted effect of over 60% in size
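Step 1: seed 2,000 HEK293T ELG1-luciferase cells per well. Step 2: add compound or DMSO, incubate 16 hr at 37 °C. Step 3: ONE-Glo, 30 min at room temperature, read luminescence.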
NPC1 promoter act – qHTS Assay for NPC1 Promoter Activators; Huh7 NPC1 promoter luciferase reporter, 24 h; Potency, µM (highest dose often 9.22 µM), without a hit: at the top dose activation, usual class: activators; 320,000 compounds, 2.4% hits; further: % of control where 0% means no effect; nearly all actives have a fitted effect of over 60% in size
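Luminescence from an NPC1 promoter-driven luciferase reporter in stably transfected Huh7 cells was measured after 24 h compound treatment at 37 °C, followed by 10 min ambient incubation with luciferase detection reagent.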
SMN2 splice enh – qHTS Assay for Enhancers of SMN2 Splice Variant Expression; 210,000 compounds, 2.8% hits; Potency, µM (doses to about 46.1 µM), for inactives: top-dose activity change, positive = activation, most hits filed as activators; HEK293 SMN2-luciferase splicing reporter, luminescence, 30-36 h; further: % of control where 0% means no effect; nearly all actives have a fitted effect of over 55% in size
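HEK293 cells carry an SMN2 minigene-luciferase reporter in which exon 7 inclusion puts luciferase in frame. Cells were seeded at 2000 cells/well, attached for 10-12 hours, then exposed to compounds for 30-36 hours at 37C before ONE-Glo luminescence.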
FLuc modulator – qHTS profiling assay for firefly luciferase inhibitor/activator using purifed enzyme and Km concentrations of substrates (counterscreen for miR-21 project); Luciferin 4-monooxygenase (Photinus pyralis), P08659; purified FLuc, Km substrates, luminescence inhibition; Potency, µM (titrated, usually from 57.5 µM), inactives show at the top dose activity change, negative = inhibition, actives largely listed as inhibitors; 360,000 compounds, 6.9% hits; AID 588342, 2011;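 further: plate controls were vehicle for no effect and reference inhibitor for full effect; nearly all actives have a fitted effect of over 55% in size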
Target sequence (P08659 whole entry, looked up): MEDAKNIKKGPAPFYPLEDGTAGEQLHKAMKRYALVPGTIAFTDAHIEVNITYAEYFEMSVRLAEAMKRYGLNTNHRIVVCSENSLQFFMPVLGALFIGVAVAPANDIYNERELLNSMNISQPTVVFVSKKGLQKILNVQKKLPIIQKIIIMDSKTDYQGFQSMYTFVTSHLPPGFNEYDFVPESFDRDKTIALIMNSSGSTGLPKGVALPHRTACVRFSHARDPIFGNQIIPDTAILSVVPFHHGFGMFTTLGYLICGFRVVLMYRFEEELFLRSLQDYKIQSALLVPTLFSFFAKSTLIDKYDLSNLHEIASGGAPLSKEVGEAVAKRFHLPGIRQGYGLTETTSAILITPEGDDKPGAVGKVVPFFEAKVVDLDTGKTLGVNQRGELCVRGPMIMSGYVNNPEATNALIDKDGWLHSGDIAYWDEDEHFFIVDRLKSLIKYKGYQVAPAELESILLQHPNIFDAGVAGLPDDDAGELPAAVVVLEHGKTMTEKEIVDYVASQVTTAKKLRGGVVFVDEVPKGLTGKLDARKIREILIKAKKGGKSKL
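Biochemical qHTS of compounds, final roughly 60 µM downward over six points, against 10 nM purified firefly luciferase using Km concentrations of substrates (10 uM D-luciferin, 10 uM ATP) in Tris acetate pH 7.5 buffer; luminescence output.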
* hit, by the source's call; ? = inconclusive; . = no result given; [ ] = remark or other dose. The call rests on the fitted dose curve; in most records, active means well fitted curve in the direction sought with a large enough effect; inconclusive means small, poorly fitted or top-dose-only effect, or another doubt; inactive means no such curve, though single readings can be large; an effect the other way counts as inactive or inconclusive. Potency means the concentration at half of the fitted maximal effect.

SMILES | Rab9 promoter act | ELG1 repair inh | ELG1 genotox | NPC1 promoter act | SMN2 splice enh | FLuc modulator
Cc1ccc(SCC(=O)Nc2ccccc2N2CCOCC2)cc1 | 3.2% | -9.6% | -5.9% | -2.5% | . | 0.0%
CCOC(=O)Cn1cc(/C=N/NC(=O)c2cc3ccccc3o2)c2ccccc21 | -3.2% | ? | -0.5% | 4.0% | . | 13.5µM*
CC(C)(C)C1CCc2c(sc(NC(=O)c3cccs3)c2C(N)=O)C1 (stereo unspecified) | 3.98µM* | ? | ? | ? | -21.1% | 0.536µM*
CC(C)(C)c1ccc(/C=C/C(=O)N2CCCCC2)cc1 | 1.58µM* | ? | ? | 3.98µM* | 12.6µM* | 6.75µM*
O=C(Nc1cccnc1)C1OCCc2ccccc21 (stereo unspecified) | 1.3% | 4.1% | -2.1% | 11.9% | 2.2% | 6.0%
CC(=O)Nc1ccc(C(=O)CSc2nnnn2C)cc1 | -2.0% | 9.4% | 1.5% | -0.5% | . | -4.4%
Cc1cc(-c2ccccc2)n(-c2ccccc2)n1 | ? | ? | ? | ? | . | 15.1µM*
Cc1ccc(CNC(=O)C2CCN(C(=O)c3cnn(-c4ccccc4)c3-n3cccc3)CC2)cc1 | . | . | . | . | -37.9% | -15.2%
O=C(Nc1nccs1)c1ccc(-c2ccc(F)c(Cl)c2)o1 | ? | ? | -1.3% | ? | . | 6.01µM*
Cc1ccc(C(=O)Nc2ccc(S(=O)(=O)Nc3cnc4ccccc4n3)cc2)cc1 | 5.1% | ? | 14.3% | 0.1% | . | 26.9µM*
Cc1ccc(NCc2cccn2-c2nnc(N3CCC(C(=O)NCc4ccc(F)cc4)CC3)s2)cc1 | . | . | . | . | -53.5% | -11.4%
Cc1nc2c(-c3ccc(F)cc3)cnn2c(N)c1-c1ccc(F)cc1 | 0.562µM* | ? | 1.16µM* | 0.447µM* | . | 0.849µM*
COc1ccc(-c2cnnn2-c2ccc(NC(=O)c3c(F)cccc3F)cc2)cc1 | . | . | . | . | . | -12.7%
NS(=O)(=O)c1ccc(CCN=Cc2ccccc2O)cc1 | -0.9% | 0.0% | -1.5% | -0.5% | 3.8% | 1.1%
COc1ccc(C(=O)NNC(=O)C(=O)Nc2ccc(C)cc2)cc1 | -1.5% | 1.5% | 3.3% | -6.4% | . | 7.7%
COc1ccc(NC(=O)c2cc(-c3ccc(C)o3)nc3ccccc23)cc1OC | ? | 14.6µM* | 4.2% | 19.4% | -23.2% | 0.953µM*
COC(=O)c1ccc(NN=Nc2ccc(C)cc2)cc1 | 1.12µM* | ? | ? | 0.794µM* | 11.2µM* | 6.75µM*
Cc1ccn2cc(C(=O)Nc3ccccc3N3CCOCC3)nc2c1 | 17.2% | 7.5% | 3.4% | 20.7% | -2.7% | 15.1µM*
CSc1ccccc1NC(=O)c1c(Br)cnn1C | 17.7% | -7.8% | 2.0% | -0.4% | -14.7% | 2.0%
CC(C)(C)C(=O)Cn1ncc(N2CCCC2)c(Br)c1=O | 3.98µM* | ? | ? | ? | 23.6% | ?
Cc1ccc(CC(=O)O/N=C(\N)c2cccc([N+](=O)[O-])c2)cc1 | 2.3% | 14.7% | 0.3% | -2.8% | -14.2% | ?
O=C(NCCc1ccc(F)cc1)c1ccc([N+](=O)[O-])cc1 | 3.16µM* | ? | ? | 2.51µM* | 11.2µM* | 15.1µM*
Cc1cccc(N2CCN(C(=O)CN3C(=O)COc4ccc(S(=O)(=O)N5CCCC5)cc43)CC2)c1C | . | . | . | . | -1.8% | -2.2%
CCOc1ccc(C(=O)CSc2nnc3ccccn23)cc1 | 1.12µM* | ? | 20.6µM* | 2µM* | -1.8% | 3.01µM*
Cc1ccc(N2CC(C(=O)N(C)CC(=O)Nc3ccc(Cl)c(C(F)(F)F)c3)CC2=O)cc1 (stereo unspecified) | -5.4% | ? | -4.1% | -7.1% | . | -0.3%
SMILES | Rab9 promoter act | ELG1 repair inh | ELG1 genotox | NPC1 promoter act | SMN2 splice enh | FLuc modulator
COC(=O)Nc1ccc(Oc2ccccc2)cc1 | 0.1% | ? | ? | 1.8% | ? | ?
Cc1csc(SCC(=O)Nc2sccc2C(N)=O)n1 | ? | ? | ? | ? | 12.6µM* | ?
COC(=O)c1ccc(N=NN2CCCCC2)cc1 | 2.24µM* | ? | 8.2µM* | 2.82µM* | 14.1µM* | 8.49µM*
Cc1cc(NC(=O)CCC(=O)N(CC(=O)NC2CCCC2)c2ccc(Cl)cc2)no1 | -1.9% | 5.7% | -0.3% | -7.2% | . | 0.0%
CC(C)OC(=O)COc1ccc(-c2ccccc2)cc1 | 2.5% | 11.2% | -4.5% | -0.2% | 6.5% | 12µM*
COc1cc(=O)[nH]c(SCC(=O)Nc2nc3c(s2)CCCC3)n1 | -3.5% | -45.7% | -1.9% | -0.4% | . | -0.2%
C=CCn1c(COc2ccc(OC)cc2)nc2ccccc21 | ? | ? | ? | ? | . | 16.9µM*
O=C(Nc1ccc2c(c1)OCCO2)c1cccc(S(=O)(=O)N2CCCCC2)c1 | -5.9% | 5.4% | 9.4% | -2.0% | -10.1% | ?
COc1ccc(-c2cc(C(=O)NCc3cccnc3)no2)cc1 | ? | ? | 12.7% | ? | 7.3% | 12µM*
O=C(/C=C/c1ccc(Cl)cc1)Nc1ccc(CN2CCOCC2)cc1 | -18.0% | ? | 1.6% | -9.7% | -74.5% | ?
NC(=S)N/N=C/c1ccc(-c2ccc(Cl)c(Cl)c2)o1 | 16.0% | ? | 3.2% | -0.3% | 3.5% | ?
COc1ccc(/C(C#N)=C/c2ccccn2)cc1 | 1.41µM* | ? | ? | 2µM* | . | 4.78µM*
Cn1ncc(Br)c1NC(=O)CSc1ccc(Cl)cc1 | -17.9% | 7.3µM* | -8.2% | -7.9% | . | -1.2%
CN(C)c1cccc(C(=O)N/N=C/c2ccsc2)c1 | 3.55µM* | ? | ? | 3.16µM* | 11.2µM* | 3.01µM*
Cc1ccc2nc(NC(=O)c3ccc(-c4nc5ccccc5s4)s3)sc2c1 | -3.8% | ? | 16.4µM* | -2.1% | 15.1% | 13.5µM*
OC1CCN(c2c3c(nc4cc(-c5cccc(F)c5)nn24)CCCC3)CC1 | 7.6% | ? | -0.1% | 1.3% | 28.9% | ?
Oc1ccc(-c2cccc(-c3ccc(O)cc3)n2)cc1 | 26.9% | ? | 10.5% | -2.6% | ? | 16.9µM*
O=C(/C=C/c1ccco1)Nc1cccc(C(=O)Nc2ccccc2C(=O)O)c1 | 0.8% | 0.8% | -5.5% | -3.1% | . | 21.3µM*
O=C(O)c1ccccc1NS(=O)(=O)c1ccc2ccccc2c1 | 7.8% | ? | 11.7% | 1.2% | . | 15.1µM*
O=C(CC(Nc1ccccc1)c1ccccc1)C1CC1 (stereo unspecified) | 2.6% | -10.8% | -2.8% | -5.4% | . | -2.4%

Source: PubChem BioAssay
